Most compounds without a hit are left out; they make up all but 6.5% or so of the library.
VACV Venus inh – qHTS for Stage-Specific Inhibitors of Vaccinia Orthopoxvirus: Venus Reporter Primary qHTS; Vaccinia virus Venus reporter expression, fluorescence; Potency, µM (series often up to 36.5 µM), inactives show at the highest dose activity change, negative = inhibition, actives largely listed as inhibitors; 0.46% of 330,000 active; AID 720580, 2013; calls by dose curve; tested in A549 cells; further: potency means the concentration at half of the fitted maximal effect; nearly all actives have a fitted effect of over 30% in size
Lassa entry inh – qHTS for Inhibitors of binding or entry into cells for Lassa Virus; Lassa virus pseudotype entry inhibition, cell reporter; Potency, µM (titrated, usually from 37.9 µM), without a hit: at the top dose activity change, negative = inhibition, actives largely listed as inhibitors; 1.2% of 300,000 active; AID 540256, 2011; calls by dose curve; tested in HEK293 cells; further: potency means the concentration at half of the fitted maximal effect; nearly all actives have a fitted effect of over 50% in size
VACV mCherry inh – qHTS for Stage-Specific Inhibitors of Vaccinia Orthopoxvirus: mCherry Reporter Primary qHTS; Vaccinia virus mCherry reporter infection, fluorescence; Potency, µM (titrated, usually from 36.5 µM), without a hit: top-dose activity change, negative = inhibition, hits mostly inhibitors; 0.63% of 310,000 active; calls by dose curve; tested in A549 cells; further: potency means the concentration at half of the fitted maximal effect; nearly all actives have a fitted effect of over 35% in size
HCMV inh – qHTS Assay for inhibitors of the human cytomegalovirus (HCMV). HFF cells, HCMV-luciferase reporter, 72 h; stronger effect = lower value. activity change, negative = inhibition, % at 57.5 µM. 4.5% of 410,000 active; in the data active means activity change below about -60%; inconclusive means no clear call, values can overlap the other calls; inactive means above about -39%
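HFF cells seeded 16 h at 37C, treated with compounds, infected with luciferase-reporter HCMV at MOI 1 PFU/cell; luciferase read at 72 h post infection, normalized to buffer-only and Salinomycin controls.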
FMDV inh – High Throughput Screening for Foot and Mouth Disease Virus Antivirals. FMDV antiviral cell-based qHTS. Potency, µM (titrated, usually from 57.9 µM), inactives show top-dose activity change, negative = inhibition, actives largely listed as inhibitors. 1.2% of 410,000 active. AID 1159524, 2015; calls by dose curve; tested in HEK293T cells; further: read-out not given here; potency means the concentration at half of the fitted maximal effect; nearly all actives have a fitted effect of over 45% in size
MARV entry inh – qHTS for inhibitors of binding or entry into cells for Marburg Virus | Marburg virus pseudotyped entry inhibition, cell reporter | Potency, µM (top dose mostly 37.8 µM), for the others: at the top dose activity change, negative = inhibition, hits mostly inhibitors | 1.8% of 300,000 active; calls by dose curve; tested in HEK293 cells; further: potency means the concentration at half of the fitted maximal effect
Starred values were filed as active, the others as inactive; i = inactive; ? = inconclusive; / = not tested or not shown; [ ] = dose if it differs, or a comment. On the % scale 0 is the no-effect control and ±100 the full control effect.

SMILES	VACV Venus inh	Lassa entry inh	VACV mCherry inh	HCMV inh	FMDV inh	MARV entry inh
O=C(Nc1cccc(Br)c1)c1ccc(CN2CCc3ccccc3C2)cc1	/	/	/	-28	?	/
Nc1ccccc1NC(=O)OCc1ccccc1	/	/	/	-15	/	/
O=C(CN1CCCc2ccccc21)N/N=C/c1c(O)ccc2ccccc12	?	?	11µM*	-98*	?	?
CC1CCN(S(=O)(=O)c2cc(C(=O)N3CCN(c4ccccc4)CC3)ccc2Br)CC1	?	/	-26%	-76*	-19%	/
O=C(CCCOc1ccccc1)Nc1ccc(Cl)cn1	-28%	-2%	?	-65*	28%	-24%[46.1 µM]
O=C(Nc1ccccc1)c1ccc(F)c(S(=O)(=O)N2CCOCC2)c1	/	-21%	/	-14	-4%	2%
CC#CC(=O)N[C@H]1CC[C@@]23CCCN2C(=O)CCC[C@H]3[C@H]1Cc1ccccc1	/	/	/	-14	/	/
CCC1(CC(C)C)SC(N)=NC1=O (stereo unspecified)	-2%	0%	i	0	-8%	1%
COc1cc2c(NC3CCN(C)CC3)nc(N3CCCN(C)CC3)nc2cc1OCCCN1CCCCC1	3.5µM*	/	4µM*	/	/	/
C[C@H](CO)N1C[C@H](C)[C@H](CN(C)S(C)(=O)=O)OCc2ccccc2-c2c(n(C)c3ccccc23)C1=O	-10%	/	0%	10	71%	/
OC1CCC(Nc2ncnc3sccc23)CC1 (stereo unspecified)	-13%	7%	-19%	-39	4%	16%[46.1 µM]
CCN(Cc1ccc2c(c1)OCCO2)C(=O)CSc1nc(C)nc2sc(C)c(C)c12	/	/	/	-38	32µM*	/
O=C(Cc1ccc(O)cc1)N/N=C/c1cccnc1	/	/	/	55	12%	/
COc1cccc(-c2nc(NCc3cccs3)c3ccccc3n2)c1	/	/	/	/	18%	/
CCOC(=O)c1c(C)oc2c1c(C=NCc1ccccn1)c(O)c1ccccc12	-10%	14µM*	-4%	-32	-22%	?
CC(=O)Nc1ccc(S(=O)(=O)Nc2nccc(C)n2)cc1	/	/	/	21	0%	/
CS(=O)(=O)N1CCCCC1c1cc(C(=O)Nc2ccccc2Cl)no1 (stereo unspecified)	-6%	/	4%	8	35%	/
Cc1ccccc1Cn1c(=O)n(CCCCC(=O)NCc2ccccc2Cl)c(=O)c2ccccc21	-19%	0%[46.1 µM]	-19%	17	3%	0%[46.1 µM]
O=C(CSC1=NCCN1)NC(c1ccccc1)c1ccccc1	-14%	?	-5%	40	32µM*	-18%
CCOc1ccc(NC(=O)CCC(=O)N/N=C2\CCCc3ccccc32)cc1	-11%	-27%	-10%	6	-7%	-14%
CSc1ccc(CCNC(=O)C2CCCN(S(=O)(=O)N(C)c3ccc(F)cc3)C2)cc1 (stereo unspecified)	-22%	-18%[46.1 µM]	-7%	?	35µM*	/
Cc1ccc(NC(=S)Nc2ccc(OC(F)F)c(Cl)c2)cc1Cl	?	-29%	-25%	-89*	-17%	?
Cc1cccc(Cn2ncc(Cl)c(Cl)c2=O)c1	/	?	/	-94*	?	?
NC(=O)Cn1c(=O)n(CCCCCC(=O)NCc2ccc3c(c2)OCO3)c(=O)c2sccc21	-9%	-19%[46.1 µM]	-9%	2	5%	0%[46.1 µM]
CSc1ccc(/C=C/c2ccc3cccc(O)c3n2)cc1	5%	?	-23%	-66*	-59%	2.5µM*
SMILES	VACV Venus inh	Lassa entry inh	VACV mCherry inh	HCMV inh	FMDV inh	MARV entry inh
COc1ccc(NC(=O)CN2C(=O)CC(C)S(=O)(=O)c3ccccc32)cc1 (stereo unspecified)	/	/	/	-31	-6%	/
Cc1[nH]c2ccccc2c1C(=O)C(=O)N1c2ccccc2CC1C (stereo unspecified)	?	-20%	?	-62*	?	?
COc1ccc(NC(=O)Nc2cccc3c2O[C@H](CN(C)S(C)(=O)=O)[C@@H](C)CN([C@H](C)CO)C3=O)cc1	-8%	/	-11%	0	38%	/
O=C(Oc1c(-c2ccccc2)c(=O)n2c3c(cccc13)CC2)c1ccccc1	-26%	-27%[46.1 µM]	-29%	16	-17%	?
CN1C2CCC1/C(=C\c1ccccc1F)C(=O)/C2=C/c1ccccc1F	?	-26%	11µM*	-72*	-16%	2%
Nc1cc(C(=O)OCC(=O)N2CCC(Cc3ccccc3)CC2)ccc1Cl	/	/	/	-65*	-18%	/
O=S(=O)(NCC(Nc1ccc(Cl)cc1)c1ccccc1)c1ccccc1 (stereo unspecified)	?	?	?	-35	-4%	?
CC(=O)NCCNc1nc2cc(-c3cscc3C)sc2c(=O)n1C	-6%	/	12%	16	-1%	/
Cn1nnnc1SCCCNCc1cc(Br)ccc1OCc1ccccc1	-29%	10%[46.1 µM]	-27%	-63*	?	?
Cc1cccc(CNC(=O)c2cnn(-c3nccc(-c4ccccc4F)n3)c2C)n1	-1%	/	-10%	/	-8%	/
COC(=O)c1cccc(-c2ccc(C(c3c(C)[nH][nH]c3=O)c3c(C)[nH][nH]c3=O)o2)c1	-3%	-13%	1%	-13	?	-5%[46.1 µM]
O=C(CSc1nnc(-c2ccc(F)cc2)o1)Nc1ccc(S(=O)(=O)N2CCCCCC2)cc1	-2%	?	-15%	-84*	/	-15%
CNC(=O)/C(C#N)=C1\SC(Cc2ccc(F)cc2)C(=O)N1c1ccccc1C (stereo unspecified)	/	/	/	22	-18%	/
C=CCc1cccc(/C=N/NC(=O)CCC(=O)Nc2ccc(F)cc2)c1O	?	?	?	-84*	-18%	13µM*
O=C(NCc1ccccc1Cl)c1nnc(CS(=O)(=O)c2ccccc2)o1	-12%	/	i	-99*	-15%	/
COc1ccc(/C=N/NC(=O)c2ccc(N)cc2)cc1Cn1cc([N+](=O)[O-])cn1	17%	?	?	-5	-17%	7.9µM*
COc1ccccc1N=c1oc2cc(O)ccc2cc1C(N)=O	?	-28%	-25%	-36	30%	-28%
c1ccc(C(Cc2nc(-c3ccncc3)no2)c2ccccc2)cc1	/	?	/	-69*	?	3%
